Bioassay records from PubChem.
Rows were chosen to be rich in hits. Some 1.8% of all compounds tested hit in one or more screens of this group.
GLP1R ag: qHTS of GLP-1 Receptor Agonists | Glucagon-like peptide 1 receptor (Homo sapiens), P43220 | AID 624172, 2012 | HEK293 GLP-1R CRE-luciferase, luminescence, 4-6 h; cells express a hypersensitive GLP-1R form | 0.007% of 380,000 active | Potency, µM (series often up to 45.6 µM), without a hit: top-dose activation, usual class: activators; note: % of control where 0% means no effect
GLP1R inv ag: qHTS of GLP-1 Receptor Inverse Agonists (Inhibition Mode) | AID 624417, 2012 | 1.6% of 410,000 active | Potency, µM (top dose mostly 38.3 µM), inactives show top-dose activity change, negative = inhibition, usual class: inhibitors | HEK293 GLP-1R CRE-luciferase, luminescence, 24 h; GLP-1R form is constitutively active | Glucagon-like peptide 1 receptor (Homo sapiens), P43220; note: % is set by controls: 0 for no effect and ±100 for the full control effect; nearly all actives have a fitted effect of over 55% in size
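Inverse agonism was detected as reduced cAMP-driven luciferase luminescence after 24 h compound treatment. The cells were HEK293 clones expressing constitutively active human GLP-1R with the reporter. Reporter-only and GPR119 cell lines served as counterscreen controls.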
Tb PFK inh: qHTS Assay to Find Inhibitors of T. brucei phosphofructokinase. 0.17% of 330,000 active. Potency, µM (series often up to 57.5 µM), for the others: top-dose activity, negative = inhibition, most hits filed as inhibitors. ATP-dependent 6-phosphofructokinase (Trypanosoma brucei brucei), O15648. AID 485367, 2010. T. brucei PFK, ADP-Glo luminescence;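 note: 0% = uninhibited 1x PFK enzyme wells and -100% = no-enzyme wells; nearly all actives have a fitted effect of over 60% in size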
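ADP-Glo luminescence quantified ADP after 45 min at room temperature, with 1.25 nM T. brucei PFK, 0.1 mM ATP and 0.5 mM fructose-6-phosphate in pH 8.0 TEA buffer. qHTS titrations up to 57 µM; curves classified by quality.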
Pin1 inhibitor: qHTS Assay to Find Inhibitors of Pin1; Potency, µM (top dose mostly 115 µM), inactives show at the top dose activity, negative = inhibition, actives largely listed as inhibitors; Peptidyl-prolyl cis-trans isomerase NIMA-interacting 1 (Homo sapiens), Q13526; 0.009% of 390,000 active; Pin1 FP peptide displacement, HiFluor488, 10 min; active = well fitted inhibition curve with a large enough effect in the polarisation, with a control signal flat, not every such curve was filed as active; inconclusive = small, poorly fitted or top-dose-only effect, or effect the other way, or a change in a side signal; inactive = no such curve, though single readings can be large or run the other way; the % refers to the polarisation; note: % is set by controls: 0 for no effect and ±100 for the full control effect
Tb PGK inh: qHTS Assay to Find Inhibitors of Phosphoglycerate Kinase. Phosphoglycerate kinase, glycosomal (Trypanosoma brucei brucei), P07378. PGK/GAPDH coupled, Kinase-Glo luminescence, 60 min. Potency, µM (highest dose often 57.5 µM), without a hit: top-dose activity change, negative = inhibition, most hits filed as inhibitors. 0.043% of 380,000 active; note: % is set by controls: 0 for no effect and ±100 for the full control effect; nearly all actives have a fitted effect of over 60% in size
Target sequence (P07378 whole entry, looked up): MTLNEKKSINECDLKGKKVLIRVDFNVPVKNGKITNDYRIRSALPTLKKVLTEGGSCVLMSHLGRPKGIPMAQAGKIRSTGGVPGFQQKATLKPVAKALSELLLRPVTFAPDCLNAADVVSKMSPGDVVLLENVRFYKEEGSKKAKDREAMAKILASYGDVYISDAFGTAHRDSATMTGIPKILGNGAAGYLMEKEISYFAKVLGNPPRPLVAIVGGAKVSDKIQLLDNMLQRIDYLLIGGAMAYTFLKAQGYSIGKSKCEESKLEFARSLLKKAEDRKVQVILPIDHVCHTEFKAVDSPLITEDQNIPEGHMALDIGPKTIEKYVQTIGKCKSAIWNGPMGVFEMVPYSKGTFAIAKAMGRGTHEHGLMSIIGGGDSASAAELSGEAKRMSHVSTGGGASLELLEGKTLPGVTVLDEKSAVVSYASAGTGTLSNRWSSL
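Luminescent ATP detection (Kinase-Glo Plus) follows a 60-minute room-temperature incubation, with wells lacking PGK as controls. Buffer: 100 mM TEA (pH 7.6), 5 mM MgCl2, 0.01% Tween-20. Coupling enzyme GAPDH (100 nM final) supplies unstable 1,3-BPG in-well.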
GLP1R cytotox: qHTS of GLP-1 Receptor Inverse Agonists: Cytotox Screen; HEK293 cAMP-luciferase reporter cells, luminescence, 24 h; Potency, µM (highest dose often 38.3 µM), for the others: top-dose activity change, negative = inhibition, actives largely listed as inhibitors; 0.13% of 410,000 active; AID 624418, 2012;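 note: loss of luciferase light is scored as toxicity; % is set by controls: 0 for no effect and ±100 for the full control effect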
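Quantitative HTS format, 1536 wells, 200 cells/uL seeded. Compounds: 23 nL, 24 h, 37 °C. Detection: luciferase reagent, luminescence at 12 min RT; decreased signal taken as cytotoxic.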
Active calls of the source: *; i = inactive; u = inconclusive; x = no result shown. Unless noted, calls come from the whole dose curve; as a rule, active = well fitted curve in the direction sought with a large enough effect; inconclusive = small, poorly fitted or top-dose-only effect, or another doubt; inactive = no such curve, though single readings can be large; an effect the other way counts as inactive or inconclusive. Potency is the fitted concentration of half-maximal effect.

SMILES | GLP1R ag | GLP1R inv ag | Tb PFK inh | Pin1 inhibitor | Tb PGK inh | GLP1R cytotox
COc1ccc(CCNc2oc(/C=C/c3ccc(OC)c(OC)c3)nc2C#N)cc1 | x | u | x | 8% | -1% | 21%
Cc1cc(C(=O)Nc2ccc3c(c2)OCO3)no1 | -2% | u | -1% | 0% | -3% | 1%
COc1ccc2oc(C(=O)OCC(=O)N(Cc3ccccc3)C(C)C)c(C)c2c1 | 15% | 11µM* | -6% | 21% | -1% | 3%
O=C(C1CCN(c2nc(-c3ccc(Br)cc3)cs2)CC1)N1CCOCC1 | x | x | x | 3% | x | x
CCCCOc1ccc(Cn2c(=O)sc3ccccc32)cc1 | x | 11µM* | x | 38% | -8% | 26%
COc1ccc2sc(-c3ccccc3OC)c(-c3ccc(OC)nc3)c2c1 | 15% | u | -2% | 13% | i | 9%
CCC(=O)N(CCC(Cc1ccccc1)c1ccc2c(c1)OCO2)Cc1ccccc1F (stereo not given) | -3% | u | -4% | 13% | i | -24%
COc1cc(NC(=S)N2CCC(C(O)(c3ccccc3)c3ccccc3)CC2)cc(OC)c1 | -5% | 10µM* | -4% | 1% | -12% | 4%
O=C(COc1ccc(C(=O)c2ccccc2)cc1)NC1CCCCCC1 | 1% | 8.9µM* | -4% | -4% | i | -13%
O=S(=O)(c1cccc(F)c1)N1CCC(c2nc3ccccc3s2)CC1 | x | 1% | x | -7% | -3% | 15%
Cc1ccccc1N1Cc2ccccc2C1=O | 8% | 19% | x | x | -1% | -3%
CCOC(=O)c1sc(NC(=S)NC(=O)CC(C)C)cc1C | 4% | 10µM* | 0% | 12% | -9% | u
Cc1ccc(NC(=O)[C@@H](c2ccccc2)N2Cc3ccccc3C2=O)cc1F | -4% | 10µM* | x | 4% | -1% | -7%
CC(C)(CN1CCNCC1)NS(=O)(=O)c1ccc(Cl)cc1 | 14% | 2µM* | 0% | -3% | 6% | u
O=C(Nc1ccccc1)c1cc(C2CCCCN2C(=O)CCCc2ccccc2)on1 (stereo not given) | -1% | u | x | x | x | -6%
Cn1ncc2c(O/N=C(\N)c3ccc(C(C)(C)C)cc3)ncnc21 | -2% | u | 3% | 10% | 1% | 10µM*
Cc1ccccc1CN1c2ccccc2-c2nc(SCC(=O)c3ccccc3)ncc2S1(=O)=O | x | u | x | 2% | -7% | u
Cc1c2cnn(-c3ccccc3)c(=O)c2c(C)n1CC(=O)Nc1ccccc1Br | x | -9% | x | 11% | i | -4%
O=C(CN1C(=O)CSc2ccc(S(=O)(=O)N3CCCCC3)cc21)NCc1ccccc1Cl | -4% | 2.5µM* | -2% | 12% | -7% | -18%
Cc1ccc(C)c(C(=O)OCC(=O)Nc2cccc(S(=O)(=O)N3CCCCC3)c2)c1 | -1% | 1.4µM* | 6% | 31% | -1% | -4%
Nc1ccc2oc(Cc3ccc(Cl)cc3)nc2c1 | x | 6% | x | -2% | x | -1%
CC1=CC(C)C(/C=N/N=C(N)N)C(C)C1 (stereo not given) | -1% | 8.9µM* | -6% | -1% | -6% | 11%
CCOc1cc(CNC(=O)Cn2ncn3c(cc4cc(F)ccc43)c2=O)cc(OCC)c1OCC | x | 7% | x | 1% | 1% | -7%
O=C(N1CCc2cc([S+](=O)([O-])N3CCN([S+](=O)([O-])c4c(F)cccc4F)CC3)ccc2C1)C(F)(F)F | x | x | x | -3% | x | x
CCCCNc1ccc(C(F)(F)F)cc1S(=O)(=O)NCCc1ccc(F)cc1 | -1% | u | 1% | -1% | -2% | 4%
CCN(CC(=O)NCc1ccc(Cl)cc1)C(=O)COc1ccc(Cl)cc1Br | -2% | 11µM* | 2% | -2% | -1% | -3%
CCC(C(=O)OCC(=O)N1C(C)CCCC1C)c1ccccc1 (stereo not given) | 12% | 8.9µM* | 0% | -3% | -8% | 3%
